# Source: PubChem BioAssay (NCATS)
# Inconclusive results are not listed. A call without a number means that no potency is given here. A number with no mark means an inactive call. Calls of active or inactive are those of the source. Calls come from the whole dose curve; as a rule, active = well fitted curve in the direction sought with a large enough effect; inconclusive = small, poorly fitted or top-dose-only effect, or another doubt; inactive = no such curve, though single readings can be large; an effect the other way counts as inactive or inconclusive.
# Assays:
# [1] = BET inhibitor-based combinations targeting novel dependencies in MECOM-rearranged (r) AML: SET-2 cell line (AID 2202231); conditions: SET-2 AML cells viability, CellTiter-Glo luminescence, 48 h; viability: stronger effect = lower value, concentration not given here; note: nearly all actives have a fitted effect of over 35% in size
# Method in brief: (§1)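 Readout: CellTiter-Glo luminescence. Exposure: 48 h, 11 concentrations, 500 cells/well. Metric: AUC and within-line Z-AUC after DMSO/empty-well normalization.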
# [2] = BET inhibitor-based combinations targeting novel dependencies in MECOM-rearranged (r) AML: OCI-AML3 cell line (AID 2202232); conditions: Potency: OCI-AML3 viability; note: nearly all actives have a fitted effect of over 35% in size
# Method in brief: as §1
# [3] = BET inhibitor-based combinations targeting novel dependencies in MECOM-rearranged (r) AML: MV-4-11 cell line (AID 2202233); note: nearly all actives have a fitted effect of over 45% in size
# Method in brief: (§2)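 Seeding density was 500 cells/well, and drug exposure lasted 48 hr under standard culture conditions. Read-out used CellTiter-Glo reagent with a 15 min room-temperature incubation before luminescence measurement; AUC and Z-AUC summarize the normalized responses.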
# [4] = BET inhibitor-based combinations targeting novel dependencies in MECOM-rearranged (r) AML: UCSD-AML1 cell line (AID 2202235); note: nearly all actives have a fitted effect of over 40% in size
# Method in brief: as §2
# [5] = BET inhibitor-based combinations targeting novel dependencies in MECOM-rearranged (r) AML: AML-191 cell line (AID 2202236; note: nearly all actives have a fitted effect of over 35% in size)
# Method in brief: as §1
# [6] = BET inhibitor-based combinations targeting novel dependencies in MECOM-rearranged (r) AML: AML-194 cell line (AID 2202237; note: nearly all actives have a fitted effect of over 40% in size)
# Method in brief: as §1
# [7] = BET inhibitor-based combinations targeting novel dependencies in MECOM-rearranged (r) AML: HNT-34 cell line (AID 2202234); note: nearly all actives have a fitted effect of over 35% in size
# Method in brief: as §2
# Potency is the fitted concentration of half-maximal effect.
Structure (SMILES),Potency [1],Potency [2],Potency [3],Potency [4],Potency [5],Potency [6],viability [1] [%],Potency [7]
C=C1C(=O)O[C@@H]2[C@H]3C(C)=CC[C@@]34O[C@@]4(C)CC[C@@H]12,9.34 µM (active),8.33 µM (active),7.42 µM (active),13200 nM (active),13.2 µM (active),13.2 µM (active),–,–
COc1ccc(CNC(=O)c2cc(-c3cncc(Cl)c3)cnc2-c2ccccn2)nc1OC,–,inactive,–,inactive,inactive,inactive,109,inactive
COc1cc(-c2cn(C)c(=O)c3cnccc23)cc(OC)c1CN(C)C,–,4.68 µM (active),–,inactive,–,inactive,106,inactive
C#CCN(C)CC1=Cc2ccccc2Oc2ccccc21,–,inactive,–,inactive,inactive,inactive,106,inactive
CC(=O)Nc1cc(Oc2ccc3c(nc(Nc4ccc(F)cc4F)n3C)c2C)ccn1,0.209 µM (active),0.934 µM (active),–,235 nM (active),–,–,–,0.118 µM (active)
Cc1cc(O[C@@H](CCC(F)(F)F)c2ccc(C(=O)NCCC(=O)O)cc2)cc(C)c1-c1ccc(C(C)(C)C)cc1,20.9 µM (active),20.9 µM (active),–,–,16.6 µM (active),26.3 µM (active),–,20.9 µM (active)
CC(=O)NCCCS(=O)(=O)O,–,inactive,–,inactive,inactive,inactive,115,inactive
CNS(=O)(=O)Nc1nccc(Cc2c(C)c3ccc(Oc4ncccn4)cc3oc2=O)c1F,3.72 µM (active),0.0332 µM (active),–,525 nM (active),–,–,–,–
C#Cc1cccc(Nc2ncnc3cc4c(cc23)OCCOCCOCCO4)c1,–,inactive,–,–,–,inactive,93.5,18.6 µM (active)
CCOC(=O)C1=C(C)NC(=S)NC1c1cccc(O)c1 (centres undefined),–,20.9 µM (active),–,–,–,–,98.4,18.6 µM (active)
CC(=O)Nc1ccc(O)cc1,–,inactive,–,inactive,inactive,inactive,94.1,inactive
CNC(=O)CCc1cc(-c2ccc(-c3ccc(C(F)(F)F)cc3)cc2)n(-c2ccc(N3CCNCC3)cc2)n1,7.42 µM (active),5.9 µM (active),–,–,5.9 µM (active),7.42 µM (active),–,8.33 µM (active)
CCS(=O)(=O)N1CCC(C(C)n2c(C)c(C(=O)NCc3c(OC)cc(C)[nH]c3=O)c3ccccc32)CC1 (centres undefined),–,inactive,–,inactive,inactive,inactive,108,inactive
C=CCN1C[C@H](C(=O)N(CCCN(C)C)C(=O)NCC)CC2c3cccc4[nH]cc(c34)C[C@H]21 (some centres undefined),–,10.5 µM (active),–,inactive,inactive,inactive,115,inactive
O=C1CC[C@H](N2Cc3c(OCc4ccc(CN5CCOCC5)cc4)cccc3C2=O)C(=O)N1,–,inactive,–,inactive,–,inactive,102,inactive
O=C(Cc1ccccc1)Nc1nnc(CCSCCc2nnc(NC(=O)Cc3ccccc3)s2)s1,9.34 µM (active),0.468 µM (active),–,–,–,inactive,–,inactive
O=C1Cc2cc(C(=O)NC3C[C@H]4CC[C@@H](C3)N4S(=O)(=O)CC3CCN(CCCC(F)(F)F)CC3)c(Cl)cc2N1 (some centres undefined),–,inactive,–,inactive,inactive,inactive,107,inactive
Cc1[nH]nc2ncc(C(=O)N3CCC[C@H]3c3ccc(Cl)cc3)cc12,–,inactive,–,inactive,inactive,inactive,105,inactive
CS[C@H]1SC[C@@H]2C(=O)N(C)[C@H](C(C)C)C(=O)OC[C@H](NC(=O)c3cnc4ccccc4n3)C(=O)N[C@H](C)C(=O)N(C)[C@H]1C(=O)N(C)[C@H](C(C)C)C(=O)OC[C@H](NC(=O)c1cnc3ccccc3n1)C(=O)N[C@H](C)C(=O)N2C,0.0148 µM (active),0.0047 µM (active),–,5.3 nM (active),0.0132 µM (active),0.0132 µM (active),–,0.0066 µM (active)
O=C(/C=C/c1cccnc1)NCCCCC1CCN(C(=O)c2ccccc2)CC1,–,0.0042 µM (active),0.0209 µM (active),–,0.0059 µM (active),inactive,119,–
C[C@H](CCC(=O)O)[C@H]1CC[C@H]2[C@@H]3[C@H](O)C[C@@H]4C[C@H](O)CC[C@]4(C)[C@H]3CC[C@]12C,–,inactive,–,inactive,inactive,inactive,104,inactive
